Among all 420,000 compounds or so, about 64,000 (15%) were called active. Roughly 27% stayed inconclusive and do not appear here. The calls are words filed in the database; no cut-off is given here. This excerpt belongs to a sample that is enriched for actives.
Target: Tyrosyl-DNA phosphodiesterase 1 (Homo sapiens) (UniProt Q9NUW8)
Assay: qHTS for Inhibitors of human tyrosyl-DNA phosphodiesterase 1 (TDP1): qHTS in cells in absence of CPT.
Assay type: functional

Chain of Tyrosyl-DNA phosphodiesterase 1 (Homo sapiens) (Q9NUW8 whole entry): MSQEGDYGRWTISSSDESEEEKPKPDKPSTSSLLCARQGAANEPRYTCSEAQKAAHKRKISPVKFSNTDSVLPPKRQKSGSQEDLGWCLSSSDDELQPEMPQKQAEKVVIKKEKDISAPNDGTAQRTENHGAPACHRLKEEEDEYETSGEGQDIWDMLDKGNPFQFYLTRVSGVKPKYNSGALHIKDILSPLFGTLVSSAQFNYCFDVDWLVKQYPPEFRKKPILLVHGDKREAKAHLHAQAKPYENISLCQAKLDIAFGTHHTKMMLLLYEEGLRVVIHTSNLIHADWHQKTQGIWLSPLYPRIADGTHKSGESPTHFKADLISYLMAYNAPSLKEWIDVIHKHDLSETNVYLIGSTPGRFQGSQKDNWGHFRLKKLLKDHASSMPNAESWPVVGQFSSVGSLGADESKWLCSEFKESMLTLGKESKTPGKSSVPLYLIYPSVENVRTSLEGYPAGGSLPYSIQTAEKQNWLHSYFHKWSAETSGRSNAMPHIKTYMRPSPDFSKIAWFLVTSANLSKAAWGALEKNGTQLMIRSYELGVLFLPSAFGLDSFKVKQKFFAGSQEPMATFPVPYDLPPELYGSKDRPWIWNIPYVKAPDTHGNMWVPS

Potency, active:
O=C(/C=C/c1ccc(Cl)cc1)c1cccs1 7.5 µM
Cc1cccc2c1N(CCCCI)C=S2C (stereo not drawn) 3.98 µM
ICCCCN1C=S(CI)c2ccccc21 (stereo not drawn) 8.91 µM
CN(C)c1ccc(/C=C/c2cccc3c2N(CCCCI)C=S3/C=C/c2ccc(N(C)C)cc2)cc1 (stereo not drawn) 15.8 µM
COc1ccc(OC)c(/C=C/c2cccc3c2N(CCCCI)C=S3/C=C/c2cc(OC)ccc2OC)c1 (stereo not drawn) 7.08 µM
CC(C)C(C)c1cccc2c1NC=S2C(C)C(C)C (stereo not drawn) 5.62 µM
CCOc1ccc(N2C(=O)c3ccccc3N/C2=C\N2CCN(C(=O)c3ccco3)CC2)cc1 10 µM
COc1ccccc1/C=C/C(=O)c1cccs1 5.96 µM

Source: ChEMBL document CHEMBL1201862, “PubChem BioAssay data set” (2004)
